Screening data (PubChem)
HCV inh: inhibitors of hepatitis C virus infection | Potency, µM (highest dose often 41.8 µM), for the others: top-dose activity change, negative = inhibition, usual class: inhibitors | Huh7.5.1 HCVcc-Cre infection, luciferase reporter, 44 h | hit rate 3.4% among 340,000 | AID 651820; note: potency is the fitted concentration of half-maximal effect
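Whole-lifecycle infectious HCVcc-Cre system; cells 1,000/well, compound then virus (~0.5 moi) added 4 h after plating, 44 h culture. Luciferase read 15 sec following 15 min substrate incubation, room temp.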
HCMV inh: human cytomegalovirus inhibition; HFF cells, HCMV-luciferase reporter, 72 h; stronger effect = lower value; activity change, negative = inhibition, % at 57.5 µM; hit rate 4.5% among 410,000; in the data active = activity change below about -60%; inconclusive = no clear call, values can overlap the other calls; inactive = above about -39%
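Steps: HFFs plated, 16 h 37C; compounds added; HCMV-luciferase added to MOI 1 PFU/cell; 72 h 37C; OneGlo reagent, 5 min room temperature; luminescence read, normalized to controls.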
Pf growth 96h: inhibits malaria parasite growth, 96 h; hit rate 6.9% among 320,000; P. falciparum luciferase reporter growth, 96 h; Potency, µM (doses to about 28.7 µM), inactives show top-dose activity change, negative = inhibition, actives largely listed as inhibitors; AID 504834; note: potency is the fitted concentration of half-maximal effect
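Delayed-death screen, second-generation endpoint: infected erythrocytes, 2% hematocrit, 0.05% parasitemia final; 96 hours at 37 C, 5% CO2; luciferase detection reagent; luminescence decrease equals reduced growth.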
Pf growth 48h: P. falciparum growth inhibition at 48 hours (one generation); P. falciparum luciferase growth in erythrocytes, 48 h; Potency, µM (highest dose often 28.7 µM), for the others: top-dose activity change, negative = inhibition, hits mostly inhibitors; hit rate 5.9% among 310,000; note: potency is the fitted concentration of half-maximal effect
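Firefly luciferase activity from engineered P. falciparum reports growth; inhibitors lower the luminescent signal. Cultures contained 2% hematocrit erythrocytes at 0.1% final parasitemia.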
Active calls of the source: *; i = inactive; ? = inconclusive; · = not tested or not shown; ! = not confirmed by another sample; [ ] = another dose, or the depositor's remark. This is a sample that favours compounds with a hit; in the whole collection about 13% have one here. Unless noted, calls come from the whole dose curve; as a rule, active = well fitted inhibition curve with a large enough effect; inconclusive = small, poorly fitted or top-dose-only effect, or another doubt; inactive = no such curve, though single readings can be large or run the other way. % is set by controls: 0 for no effect and ±100 for the full control effect.

SMILES	HCV inh	HCMV inh	Pf growth 96h	Pf growth 48h
CCc1ccc(OCC(=O)Nc2cc3oc4ccccc4c3cc2OC)cc1	·	5	·	·
Cc1ccc2nc(SCC(=O)NCC3CCCO3)c(C#N)cc2c1 (centres undefined)	3%	-26	·	49%
Cc1ccccc1NC(=O)c1cnc2ccccn2c1=O	-13%	16	6.6µM*	44%
O=C(NCc1ccccn1)Nc1ccc(Br)cc1Cl	-29%	12	9.3µM*	50%
COc1cccc(CN2CCNC(=O)C2CC(=O)NCCN2CCCCC2=O)c1 (centres undefined)	10%	5	10µM*	10%
O=[N+]([O-])c1cc([N+](=O)[O-])c(Oc2cc(F)ccc2F)cc1NN1CCCCC1	2%	-85*	?	?
COc1ccc(-c2nc(Cn3c(SCc4cccc(F)c4)nc4ccncc43)c(C)o2)cc1OC	-1%	28	-13%	12µM*
Cc1cc(C(=O)Nc2cnc3ccccc3c2)ccc1[N+](=O)[O-]	?	25	-29%[5.75 µM]	83%
CCOc1ccc(NC(=O)CN(C)C(=O)CSCc2cccc(C)c2)cc1OCC	?	1	15µM*	?
O=C(COC(=O)COc1ccccc1)Nc1cccc([N+](=O)[O-])c1	11%	-9	57%	39%
CC(=O)c1ccc(Nc2cc(C)nc3c(C)cccc23)cc1	-23%	-6	49%	?
CCOCCc1nn2c(=O)cc(COC(=O)c3ccccc3NC(=O)c3ccc(C)cc3)nc2s1	·	67	·	·
COc1ccc(N2CCN(C(=O)c3ccc4c(c3)N(Cc3ccc(F)cc3)C(=O)c3ccccc3S4=O)CC2)cc1 (centres undefined)	·	-30	·	·
Cn1c(-c2cccc(Br)c2)n[nH]c1=O	-1%	-72*	28%	22%
Cc1cccc(NC(=O)CSc2nc(C)c(CC(=O)c3ccc(Br)cc3)c(C)c2C#N)c1C	0%	-79*	·	-3%
CCc1ccc(NC(=O)c2nc(S(=O)(=O)Cc3ccccc3)ncc2Cl)cc1	·	-100*	?	42%
COc1ccccc1NC(=O)C(Cc1ccccc1)NS(=O)(=O)c1ccc2c(c1)CCN2C(C)=O (centres undefined)	·	-2	·	·
Cc1coc2c1c(C)cc1oc(=O)cc(C)c12	·	-12	·	·
CN1CCC(Oc2ccccc2Sc2ccc(C(F)(F)F)cc2)CC1	11µM*	?	?	?
Cc1ccc2c(CN3CCN(C(=O)c4ccc(Br)cc4)CC3)cc(=O)oc2c1	·	38	·	·
COc1ccc(-c2cc(C(=O)N/N=C(\C)c3cccnc3)c3cc(C)ccc3n2)cc1OC	?	-5	?	?
O=C(NCCN1CCN(c2ccccc2Cl)CC1)Nc1ccccc1	0%	45	-29%	9%
CCOC(=O)C1=C(Cn2cnc3ccccc32)NC(=O)NC1c1cc(C)ccc1C (centres undefined)	?	19	?	?
CN(C)S(=O)(=O)c1cccc(NC(=O)CC23CC4CC(CC(C4)C2)C3)c1	-14%	-16	?	15µM*
CCCCc1ccc(N=N/C(C(=O)Nc2cc(OC)c(NC(C)=O)cc2OC)=C(/C)O)cc1	13%	30	4.7µM*	?
SMILES	HCV inh	HCMV inh	Pf growth 96h	Pf growth 48h
COCCn1c(C)cc(C2=NNC(=Nc3ccc(Cl)cc3Cl)SC2)c1C	-12%	-21	?	?
COc1cc(OC)c(NC(=O)Cn2c(=O)c(C(F)(F)F)nc3ccccc32)cc1Cl	·	-4	·	·
CCOc1ccccc1-n1nnc(-c2nsc(NC(=O)c3ccc(C)cc3)n2)c1C	·	-75*	·	·
CCn1c(=O)c(C(=O)CN2CCN(S(=O)(=O)c3cc(C)ccc3C)CC2)c(N)n(Cc2ccccc2)c1=O	-7%	?	13µM*	?
O=C(Nc1cccc(O)c1)c1cc2nc(-c3ccc(Br)cc3)cc(C(F)(F)F)n2n1	·	-15	·	·
COc1ccc(C(=O)NCCn2cc(SCC(=O)Nc3ccc4c(c3)OCCO4)c3ccccc32)cc1	·	-13	·	·
Cc1cccc(Nc2nnc(-c3ccc(C)c(S(=O)(=O)N4CCN(C)CC4)c3)c3ccccc23)c1	·	-69*	·	·
COCCn1ccc2c(OCC(=O)Nc3cccc(OC)c3)cccc2c1=O	·	-3	·	·
CC12CN3CC(C)(CN(C1)C3c1cc3ccccc3[nH]1)C2=O (centres undefined)	16%	-7	1µM*	22%
CCCN1CC(C)C(OC(C)=O)(c2ccccc2)CC1C (centres undefined)	17%	-22	-21%	10%
N#CCSc1ccccc1NC(=O)COC(=O)Cc1c[nH]c2ccccc12	-1%	12	6.6µM*	10µM*
CN(C)c1ccc(CN(CC2CCCO2)C(=O)COc2ccccc2Cl)cc1 (centres undefined)	·	-35	·	·
O=C(Nc1cccc(S(=O)(=O)N2CCCCC2)c1)C1CCCN1S(=O)(=O)c1ccccc1F (centres undefined)	?	-13	?	10µM*
Cc1nn(-c2ccc(F)cc2)c2nc(N)c(C#N)c(-c3cccs3)c12	?	50	?	?
O=S(=O)(c1cccs1)N1CCN(CC(O)COc2cc(Cl)ccc2Cl)CC1 (centres undefined)	?	-61*	·	·
FC(F)(F)c1cnc(N2CCN(C(=S)NCc3ccccc3)CC2)c(Cl)c1	-27%	-24	25%	12%
CCCOc1ccc(C2C(=O)N(C3CCCCCC3)CC(=O)N2Cc2ccccc2OC)cc1OC (centres undefined)	·	-31	·	·
O=C(/C=C/c1ccccc1)c1cc(Br)ccc(=O)c1O	?	-107*	?	·
CCOc1ccc(CCNC(=O)c2ccc(C)c(-n3cnc4cccnc43)c2)cc1	·	0	·	·
CCSC(C)CC1C/C(=N/O)c2c(CC)noc2C1 (centres undefined)	5%	-33	7%	15µM*
Cc1cc(C)c(NC(=O)/C(=C/c2ccco2)c2ccccc2)c(C)c1	?	1	?	·
Cc1c(C(=O)NCc2ccc(N(C)C)cc2)oc2c1-c1nn(Cc3cccc(Cl)c3)cc1CC2	·	15	·	·
O=C(Nc1ccc(Cn2cccn2)cc1)c1ccc(COc2cccc(Br)c2)cc1	10µM*	59	?	·
Cc1ccc2nc(-c3ccccc3)cn2c1	-9%	-66*	?	50%
CC(=O)c1cccc(Nc2ccc3cc(S(=O)(=O)N4CCCC4)ccc3n2)c1	·	-20	·	·
O=C(Nc1ccc(-n2cccn2)cc1)C1CCN(Cc2ccccn2)CC1	·	8	-15%	?
O=C(CCS(=O)(=O)c1ccccc1)Nc1ncc([N+](=O)[O-])s1	6%	?	-3%	?
Cc1ccc(C(=O)NCCc2nnc3ccc(SCC(=O)NCc4ccc(F)cc4)nn23)cc1	15%	-6	9.3µM*	-16%
